Laboratory results as given in PubChem BioAssay.
Several values for one entry are separate records, joined by “and”; a condition that tells them apart may be missing. Equal values may be shown once. Records with an inconclusive call do not appear. Activity calls are given as the source filed them. Unless noted, how the calls were made is not given here. Non-standard residues stand in square brackets, D forms with d. Residues, ends and D or L forms follow the SMILES beside them. pGlu = O=C1CC[C@@H](C(=O)O)N1; Thz = O=C(O)[C@@H]1CSCN1

Tests used:
[1] = tested on: Neuropilin-2 / VEGF-C interaction (human); test: small molecules blocking Neuropilin-2/VEGF-C interaction – biochemical, microplate binding format, z-score (AID 743281); details: microplate NRP2/VEGF-C binding assay; stronger effect = lower value
[2] = viability loss in pontine glioma line – cell-based, SU-DIPG-XVII, MIPE5.0, CellTiter-Glo, qHTS, dose response (AID 1347060; cut-off not given, nearly all actives have AC50 up to about 26 µM); details: CellTiter-Glo ATP luminescence
[3] = viability loss in pontine glioma line – cell-based, SU-DIPG-XIII, MIPE4.0, CellTiter-Glo, qHTS, dose response (AID 1347061; cut-off not given, nearly all actives have AC50 up to about 37 µM;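 further: cells exposed to compound for 48 hours before readout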); details: CellTiter-Glo ATP luminescence
[4] = viability loss in pontine glioma line – cell-based, JHH-DIPG-1, MIPE4.0, CellTiter-Glo, qHTS, dose response (AID 1347062; cut-off not given, nearly all actives have AC50 up to about 27 µM;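 on AC50: cells exposed to compound for two days before readout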); details: JHH-DIPG-1 viability, CellTiter-Glo ATP luminescence
[5] = viability loss in pontine glioma line – cell-based, SU-DIPG-XIII, MIPE5.0, CellTiter-Glo, qHTS, dose response (AID 1347064; cut-off not given, nearly all actives have AC50 up to about 23 µM); details: CellTiter-Glo ATP luminescence
[6] = viability loss in pontine glioma line – cell-based, SU-DIPG-XXV, MIPE5.0, CellTiter-Glo, qHTS, dose response (AID 1347065; cut-off not given, nearly all actives have AC50 up to about 26 µM;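 further: cells exposed to compound for 48 hours before ATP readout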); details: CellTiter-Glo ATP luminescence
[7] = growth inhibition of DIPG cells – cell-based, MIPE4.0 library, CellTiter-Glo luminescence, qHTS (AID 1347066; cut-off not given, nearly all actives have AC50 up to about 30 µM;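 further: cells exposed to compound for 48 hours before readout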); details: SU-DIPG-VI viability, CellTiter-Glo ATP luminescence
[8] = JHH-DIPG-1 glioma cell viability, MIPE5.0 library, CellTiter-Glo luminescence, qHTS (AID 1347067; cut-off not given, nearly all actives have AC50 up to about 26 µM;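 further: cells exposed to compound for 48 hours before readout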); details: JHH-DIPG-1 glioma viability, CellTiter-Glo ATP luminescence
[9] = growth inhibition of DIPG cells – cell-based, MIPE5.0 library, qHTS (AID 1347068; cut-off not given, nearly all actives have IC50 up to about 30 µM); details: SU-DIPG-XXV viability
[10] = blockers of cellular phospholipid synthesis – cell-based, LOPAC library, screen 4, primary screen (AID 1347384); details: animal cells, phospholipid biosynthesis inhibition screen; at 10 µM
[11] = molecular target: NAD(+) hydrolase SARM1 (Homo sapiens) (UniProt Q6SZW1); test: blocking NAD cleavage by SARM1 SAM-TIR – cell lysate, NAD-Glo luminescence (AID 1508614;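 active means compound whose remaining NAD level is above about 45 nM, limit read from the data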); details: SAM-TIR HEK293T lysate NADase, at 1 µM, stronger effect = higher value
Chain of NAD(+) hydrolase SARM1 (Homo sapiens) (Q6SZW1 whole entry, looked up, the tested form may be a part): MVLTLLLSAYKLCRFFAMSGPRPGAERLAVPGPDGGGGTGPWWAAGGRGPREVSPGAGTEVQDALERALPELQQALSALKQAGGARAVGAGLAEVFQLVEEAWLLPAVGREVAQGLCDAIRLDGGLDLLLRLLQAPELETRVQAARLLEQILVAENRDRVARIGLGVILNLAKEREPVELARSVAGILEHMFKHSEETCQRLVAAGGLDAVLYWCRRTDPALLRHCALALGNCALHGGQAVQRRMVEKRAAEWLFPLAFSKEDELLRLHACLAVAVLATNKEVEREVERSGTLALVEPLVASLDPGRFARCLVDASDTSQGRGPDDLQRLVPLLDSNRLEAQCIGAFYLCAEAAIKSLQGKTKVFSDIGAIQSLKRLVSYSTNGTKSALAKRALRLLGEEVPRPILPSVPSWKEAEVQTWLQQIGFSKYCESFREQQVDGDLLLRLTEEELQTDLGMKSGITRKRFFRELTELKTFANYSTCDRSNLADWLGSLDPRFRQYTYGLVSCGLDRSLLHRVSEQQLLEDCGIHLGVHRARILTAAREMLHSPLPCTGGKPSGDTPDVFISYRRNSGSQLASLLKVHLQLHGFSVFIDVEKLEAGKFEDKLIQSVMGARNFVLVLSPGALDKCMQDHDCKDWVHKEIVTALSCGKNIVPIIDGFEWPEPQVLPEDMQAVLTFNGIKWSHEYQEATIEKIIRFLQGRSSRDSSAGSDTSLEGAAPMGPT

[12] = molecular target: Mitogen-activated protein kinase 7 (Homo sapiens) (UniProt Q13164); test: Gal4-ERK5 driven luciferase induction – cell-based, HTS, primary screen (AID 1508626;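 active means luciferase signal above three times the same-plate solvent-only control wells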;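 further: luciferase driven by Gal4-ERK5 fusion binding five Gal4 sites before minimal TATA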); details: HeLa Gal4-ERK5 transactivation, 18 h, at 5 µM, stronger effect = higher value
Chain of Mitogen-activated protein kinase 7 (Homo sapiens) (Q13164 whole entry, looked up, the tested form may be a part): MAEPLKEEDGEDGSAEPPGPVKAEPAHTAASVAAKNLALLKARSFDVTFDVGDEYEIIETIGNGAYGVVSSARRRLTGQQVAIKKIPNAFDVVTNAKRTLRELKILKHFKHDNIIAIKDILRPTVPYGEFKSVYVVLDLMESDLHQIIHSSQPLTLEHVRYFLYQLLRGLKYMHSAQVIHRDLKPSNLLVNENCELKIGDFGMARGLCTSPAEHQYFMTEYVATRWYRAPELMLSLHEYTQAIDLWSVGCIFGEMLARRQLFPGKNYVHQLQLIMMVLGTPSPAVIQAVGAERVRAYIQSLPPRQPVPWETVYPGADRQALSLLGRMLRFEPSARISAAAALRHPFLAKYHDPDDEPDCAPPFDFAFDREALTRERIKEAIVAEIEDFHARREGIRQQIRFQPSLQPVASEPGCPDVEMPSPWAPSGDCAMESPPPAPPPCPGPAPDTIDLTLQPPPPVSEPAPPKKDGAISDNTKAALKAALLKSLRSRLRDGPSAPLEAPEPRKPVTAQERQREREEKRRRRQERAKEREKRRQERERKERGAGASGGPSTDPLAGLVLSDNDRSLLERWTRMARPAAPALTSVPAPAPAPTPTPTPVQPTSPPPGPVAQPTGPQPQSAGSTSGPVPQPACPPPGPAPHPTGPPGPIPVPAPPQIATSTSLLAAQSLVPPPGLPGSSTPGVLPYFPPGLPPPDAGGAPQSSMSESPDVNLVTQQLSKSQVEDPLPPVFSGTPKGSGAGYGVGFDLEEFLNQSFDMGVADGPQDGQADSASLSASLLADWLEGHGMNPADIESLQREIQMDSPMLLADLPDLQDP

[13] = galactose survival enhancers in mitochondrial complex I cybrids – cell-based, galactose medium, ATP luminescence, primary screen (AID 1645843;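 active means z-score of at least 1.8 in each of two replicates, scored against plate mean and spread of sample wells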;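 further: positive z means more ATP and so rescue of galactose-driven cybrid death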); details: complex I mutant cybrid cells, 72 h, stronger effect = higher value
[14] = compounds altering HSF1 focus formation in cells – imaging, Selleck Cancer Library (AID 1347162; in the data active means plate-normalised HSF1 focus index below about 0.46); details: human cells, HSF1 nuclear foci imaging, at 10 µM; SSMD: measured here: HSF1 foci SSMD mean; cell count: measured here: cell number; plate-normalised HSF1 focus index: stronger effect = lower value
[15] = viability loss in pontine glioma line – cell-based, SU-DIPG-IV, MIPE4.0, CellTiter-Glo, qHTS, dose response (AID 1347063; cut-off not given, nearly all actives have AC50 up to about 30 µM;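 further: compound exposure lasted 48 hours before the viability readout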); details: CellTiter-Glo ATP luminescence
[16] = tested on: Aerobactin synthetase IucA (Klebsiella pneumoniae); test: inhibition of K. pneumoniae IucA enzyme – biochemical, Tocris library, absorbance (AID 1345561); details: purified IucA enzyme assay, absorbance (OD) read-out; stronger effect = lower value;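 tested at 8 µM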;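 further: 100% = enzyme without compound and 0% = no enzyme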
[17] = compounds altering circadian rhythm period length – cell-based, LOPAC library, luminescence reporter (AID 2774); details: circadian reporter cells, at 7 µM, actives lie on both sides;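 further: values are relative to mean of DMSO wells on each plate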
[18] = compounds altering viability of human ES cells (AID 493140); details: human embryonic stem cell survival screen; stronger effect = higher value;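 further: cells exposed to compounds for four days before counting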
[19] = tested on: Hepatitis C virus NS3 helicase; test: blockers of NS3h binding to ssDNA – biochemical, fluorescence polarization, LOPAC1280 library, primary screen (AID 687035; in the data active means inhibition above about 37%); details: Purified HCV NS3 helicase, Cy5-dT15 ssDNA binding fluorescence polarization; stronger effect = higher value; concentration not given here
[20] = compounds altering Cy5-DNA-NS3h complex signal – biochemical, LOPAC1280, artefact control for HCV NS3 helicase inhibitor project (AID 687037); details: Cy5-DNA-NS3h complex fluorescence interference counterscreen

Cc1cc2c(s1)Nc1ccccc1N=C2N1CCN(C)CC1
active: AC50 [8] 1.18 µM
inactive: outcome [1] | outcome [2] | outcome [3] | outcome [4] | outcome [5] | outcome [6] | outcome [7] | outcome [9] | outcome [10] | remaining NAD [11] 10 nM | luciferase signal [12] 136 AU | z-score [13] -0.17 and -0.015

O=C1CN2Cc3c(ccc(Cl)c3Cl)N=C2N1
inactive: outcome [1] | outcome [2] | outcome [3] | outcome [4] | outcome [5] | outcome [6] | outcome [8] | outcome [9] | plate-normalised HSF1 focus index [14] 1.08 and 1.14 | remaining NAD [11] 10 nM | luciferase signal [12] 40 AU | z-score [13] 0.465 and 0.535
7390 and 7000: cell count [14]
2.08 and 2.35: SSMD [14]

CC(=O)NC[C@H]1CN(c2ccc(N3CCOCC3)c(F)c2)C(=O)O1
inactive: z-score [1] 0.877 | outcome [2] | outcome [3] | outcome [4] | outcome [15] | outcome [5] | outcome [6] | outcome [7] | outcome [8] | outcome [9] | outcome [10] | remaining NAD [11] 10 nM | z-score [13] 1.22 and -0.185

CCCCN1CCCC1CNC(=O)c1cc(C#N)c2ccccc2c1OC (stereo not drawn)
inactive: z-score [1] 1.01 | remaining activity [16] 113% | z-score [13] -0.605 and -0.3

O=C(c1ccc(OCCN2CCCCC2)cc1)c1c(-c2ccc(O)cc2)sc2cc(O)ccc12
inactive: period change [17] 0.135 h | survival [18] 4.58 | inhibition [19] -6% | fluorescence ratio (interference) [20] 0.9 | remaining activity [16] 120% | outcome [2] | outcome [8] | plate-normalised HSF1 focus index [14] 1.11 | outcome [10] | remaining NAD [11] 10 nM | luciferase signal [12] 76 AU
2.22: SSMD [14]
6850: cell count [14]

CN(C)CCOc1ccc(/C(=C(/CCCl)c2ccccc2)c2ccccc2)cc1
active: AC50 [6] 20.9 µM
3260: cell count [14]
-11.1: SSMD [14]
inactive: z-score [1] -0.537 | outcome [3] | outcome [4] | outcome [7] | plate-normalised HSF1 focus index [14] 0.417 | remaining NAD [11] 10 nM | z-score [13] -2.31

CN1[C@@H]2CCC[C@H]1CC(NC(=O)c1nn(C)c3ccccc13)C2 (stereo partly drawn)
inactive: z-score [1] 1.21 | outcome [2] | outcome [3] | outcome [4] | outcome [5] | outcome [6] | outcome [7] | outcome [8] | outcome [9] | remaining NAD [11] 10 nM | z-score [13] 0.01

CNCC[C@@H](Oc1ccccc1C)c1ccccc1
inactive: z-score [1] 0.0903 | remaining activity [16] 96.2% | remaining NAD [11] 10 nM | luciferase signal [12] 64 AU | z-score [13] -0.26

O=C1CC[C@@H](C(=O)N2CSC[C@H]2C(=O)O)N1 ([pGlu]-[Thz]-OH)
inactive: z-score [1] -0.307 | remaining NAD [11] 10 nM

CN(C)CCc1c[nH]c2ccc(Cn3cncn3)cc12
inactive: outcome [1] | outcome [3] | outcome [7] | remaining NAD [11] 10 nM | luciferase signal [12] 52 AU | z-score [13] 0.12
active: AC50 [4] 20.9 µM | AC50 [15] 20.9 µM

C[C@H]1O[C@H](O[C@H]2[C@H](O)[C@@H](O)[C@@H](O[C@H]3[C@H](O)[C@@H](O)C(O)O[C@@H]3CO)O[C@@H]2CO)[C@H](O)[C@@H](O)[C@@H]1N[C@H]1C=C(CO)[C@@H](O)[C@H](O)[C@H]1O (stereo partly drawn)
inactive: z-score [1] -1.33 | outcome [2] | outcome [3] | outcome [4] | outcome [6] | outcome [7] | outcome [8] | outcome [9] | remaining NAD [11] 10 nM | luciferase signal [12] 52 AU

CC(CCCCC(=O)Nc1ccc(C(F)(F)F)cc1)NCCc1cnc[nH]1 (stereo not drawn)
inactive: z-score [1] -0.258 | remaining activity [16] 92.5% | z-score [13] 0.675 and -0.77

C/C(=C\C(=O)OCCCCCCCCC(=O)O)C[C@@H]1OC[C@H](C[C@@H]2O[C@H]2[C@@H](C)[C@H](C)O)[C@@H](O)[C@H]1O
inactive: remaining NAD [11] 10 nM | luciferase signal [12] 48 AU | z-score [13] -1.42

CC[C@H]1OC(=O)[C@H](C)[C@@H](O[C@H]2C[C@@](C)(OC)[C@@H](O)[C@H](C)O2)[C@H](C)[C@@H](O[C@@H]2O[C@H](C)C[C@H](N(C)C)[C@H]2O)[C@](C)(O)C[C@@H](C)CN(C)[C@H](C)[C@@H](O)[C@]1(C)O
inactive: outcome [2] | outcome [4] | outcome [15] | outcome [5] | outcome [6] | outcome [7] | outcome [8] | outcome [9] | remaining NAD [11] 10 nM | luciferase signal [12] 20 AU | z-score [13] 1.2

CC(Cc1ccc(O)c(O)c1)(NN)C(=O)O (stereo not drawn)
inactive: outcome [2] | outcome [3] | outcome [4] | outcome [15] | outcome [5] | outcome [6] | outcome [7] | outcome [8] | z-score [13] -1.27

COC(=O)C[C@](O)(CCCC(C)(C)O)C(=O)O[C@@H]1C(OC)=C[C@]23CCCN2CCc2cc4c(cc2[C@H]13)OCO4
inactive: outcome [1] | remaining activity [16] 98.2% | z-score [13] -0.84

O=C1c2c(O)cc(O)cc2O[C@H](c2ccc(O)c(O)c2)[C@H]1O
inactive: z-score [1] -0.839 | outcome [4] | outcome [6] | outcome [7] | outcome [8] | outcome [9]

CC(C)(C)NC(=O)[C@@H]1C[C@@H]2CCCC[C@@H]2CN1C[C@@H](O)[C@H](Cc1ccccc1)NC(=O)[C@H](CC(N)=O)NC(=O)c1ccc2ccccc2n1
inactive: survival [18] 25.4 | z-score [1] 1.64

CC(C)OC(=O)CCC/C=C\C[C@@H]1[C@@H](CC[C@@H](O)CCc2ccccc2)[C@H](O)C[C@@H]1O
inactive: z-score [1] -0.836 | z-score [13] 0.01

C[C@H]1[C@@H](OC(=O)CCC(=O)O)O[C@@H]2OC3(C)CC[C@H]4[C@H](C)CC[C@@H]1[C@@]24OO3
inactive: z-score [1] -0.982 | z-score [13] -2.11

CC1CC2C3CCC4=CC(=O)C=CC4(C)[C@@]3(Cl)C(O)CC2(C)C1(O)C(=O)CO (stereo partly drawn)
inactive: z-score [1] 0.0119 | z-score [13] 1.36

CC1(C)SC2C(NC(=O)C(N)c3ccccc3)C(=O)N2C1C(=O)O (stereo not drawn)
inactive: z-score [13] 0.46

CC1CNc2c(cccc2S(=O)(=O)N[C@@H](CCCN=C(N)N)C(=O)N2CC[C@@H](C)C[C@@H]2C(=O)O)C1 (stereo partly drawn)
inactive: z-score [1] -1.46 | outcome [5] | outcome [6] | outcome [7] | outcome [8] | outcome [9] | z-score [13] 0.59

Nc1ccn([C@@H]2CS[C@H](CO)O2)c(=O)n1
inactive: z-score [1] 0.62 | outcome [2] | outcome [5] | outcome [6] | outcome [8] | outcome [9] | remaining NAD [11] 10 nM | z-score [13] 1.21

CCC(CO)NCCNC(CC)CO (stereo not drawn)
inactive: z-score [13] 0.45

O=C1C(c2c(O)[nH]c3ccccc23)=Nc2ccccc21
inactive: survival [18] 88 | outcome [1] | outcome [4] | outcome [7] | outcome [8] | outcome [9] | z-score [13] -0.25
active: AC50 [15] 13.2 µM

CC(=O)C1(O)CCC2C3CC(C)C4=CC(=O)C=CC4(C)C3(F)C(O)CC21C (stereo not drawn)
inactive: z-score [13] -0.02

Cc1onc(-c2ccccc2)c1C(=O)NC1C(=O)N2C1SC(C)(C)C2C(=O)O (stereo not drawn)
inactive: z-score [13] 0.33 and 0.12

CC1(C)SC2C(NC(=O)Cc3ccccc3)C(=O)N2C1C(=O)O (stereo not drawn)
inactive: z-score [13] -0.1
